Screening results deposited in PubChem by several laboratories.
This is a sample that favours compounds with a hit; in the whole collection about 2.7% have one here.
SENP7 inh – blocks the human protease SENP7. recombinant SENP7, Z-RLRGG-aminoluciferin luminescence, 40 min. inhibition, % at 5 µM. 330,000 compounds, 1.5% hits;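 active means inhibition above about 50% at the single test dose, limit read from the data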
SENP6 block – blocks the human protease SENP6; Q9GZR1; Recombinant SENP6 catalytic domain, aminoluciferin luminescence; inhibition, % at 10 µM; 330,000 compounds, 1.8% hits;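 active means inhibition above about 50% at the single tested dose, limit read from the data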
Target sequence (Q9GZR1 628-1112 limits assumed): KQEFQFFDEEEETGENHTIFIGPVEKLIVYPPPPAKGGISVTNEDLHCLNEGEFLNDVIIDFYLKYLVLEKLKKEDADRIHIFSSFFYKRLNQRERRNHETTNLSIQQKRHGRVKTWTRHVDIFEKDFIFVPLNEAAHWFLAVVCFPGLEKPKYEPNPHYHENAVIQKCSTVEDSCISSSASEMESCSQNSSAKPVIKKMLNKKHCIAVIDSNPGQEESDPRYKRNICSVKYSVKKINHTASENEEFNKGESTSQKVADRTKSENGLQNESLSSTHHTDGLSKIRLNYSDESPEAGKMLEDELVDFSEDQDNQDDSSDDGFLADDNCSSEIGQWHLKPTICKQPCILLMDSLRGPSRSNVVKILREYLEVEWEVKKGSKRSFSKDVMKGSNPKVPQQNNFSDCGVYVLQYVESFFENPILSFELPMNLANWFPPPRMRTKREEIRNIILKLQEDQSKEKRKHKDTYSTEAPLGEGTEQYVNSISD
SENP8 block-1 – SENP8 protease inhibition. Q96LD8. AID 2540. inhibition, % at 10 µM. purified SENP8, Z-RLRGG-aminoluciferin cleavage, luminescence. 330,000 compounds, 1.2% hits; in the data active means inhibition above about 50%
HSP90 inh – HSP90 refolding inhibition in rabbit reticulocyte lysate; luciferase refolding luminescence, 3 h; inhibition, % at 5.6 µM; 290,000 compounds, 0.91% hits; AID 1789;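 active means inhibition above the screen-wide mean plus 3 SD, computed separately per campaign, cut at about 16% in these data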;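 further: inhibitors lower the luminescence because luciferase stays unfolded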
SENP8 block-2 – inhibitors of human SENP8 protease | Q96LD8 | recombinant SENP8, Nedd8 substrate fluorescence | inhibition, % at 20 µM | 360,000 compounds, 0.64% hits | AID 602440; in the data active means inhibition mostly above about 40%, no sharp cut-off; inactive means mostly below about 27%
SENP8 inh conf – SENP8 (human) inhibition, single concentration confirmation; AID 624319; 1,400 compounds, 15% hits; shares compounds with SENP8 block-2; purified SENP8, Nedd8-AMC/pro-Nedd8 cleavage fluorescence, 30 min; inhibition, % at 25 µM; in the data active means inhibition mostly above about 39%, no sharp cut-off; inactive means mostly below about 34%
Each line names hits and unclear results; the compound was inactive in the other large screens (follow-up assays come after a bar, where shown).

O=c1oc(-c2ccco2)nc2ccccc12	none
COC(=O)CSc1nnc(CNS(=O)(=O)c2ccc(C)cc2)n1C	SENP8 block-2 42.1 | SENP8 inh conf inactive
Cn1nnnc1SCC(=O)NCc1cccs1	none
Cc1nn(CC(=O)NCc2ccccc2)c(C)c1[N+](=O)[O-]	none
CCCCCCC(=O)Nc1ccc(S(=O)(=O)Nc2onc(C)c2C)cc1	none (no result: HSP90 inh)
Cc1nn(CC#N)c(=O)n1-c1ccc(C(C)C)cc1	SENP8 block-2 41 | SENP8 inh conf inactive
O=C(NC1CCCC1)C(c1cccs1)N(Cc1ccco1)C(=O)c1csnn1 (configuration not stated)	SENP8 block-2 40 | SENP8 inh conf inactive
O=C(Oc1ccccc1[N+](=O)[O-])c1cccnc1	SENP8 block-2 46 | SENP8 inh conf inactive
Cc1ccccc1OCC(=O)Nc1nnc(-c2ccncc2)s1	none
COc1ccccc1N=Cc1c(C)c(C#N)c2[nH]c3ccccc3n2c1=O	none
Cn1ccnc1C(=O)c1ccc(S(=O)(=O)N2CCCC2)cc1	none
COc1ccccc1OCCCn1c(=O)oc2ccc(C)cc21	SENP8 block-2 41 | SENP8 inh conf inactive
O=C1CC(SC(=S)C2CCCC2=O)C(=O)N1 (configuration not stated)	SENP8 block-2 41 (no result: SENP7 inh, SENP6 block, SENP8 block-1, HSP90 inh) | SENP8 inh conf inactive
CC1(C)SC(=S)N(/N=C/c2ccc(O)cc2)C1N(O)C(=O)Nc1ccc([N+](=O)[O-])cc1 (configuration not stated)	none
CCN1CCN(C(=O)/C(=C/c2cccs2)NC(=O)c2ccc(C)c(C)c2)CC1	none
CC(C)(C)OC(=O)C(Cc1ccc(OC(C)(C)C)cc1)NC(=O)CNC(=O)CNC(=O)OCc1ccccc1 (configuration not stated)	none
COc1ccc(CNC(=O)[C@@H](NC(=O)C2CCN(C(=O)[C@@H](N)Cc3ccccc3)CC2)C(C)C)cc1	SENP8 block-2 54 | SENP8 inh conf inactive
CC(C)(C)c1nnc2sc(SCC(=O)c3ccc(Cl)cc3)nn2c1=O	none
Cc1ccc(Nc2nc(N)c([N+](=O)[O-])c(NCCO)n2)cc1C	SENP8 block-2 48 | SENP8 inh conf inactive
C(=C\c1ccccc1)/C=N/Nc1nncc(-c2ccccc2)n1	none (no result: SENP8 block-2)
CCC(=O)NC(c1ccc(C)cc1)c1cc(Cl)c2cccnc2c1O (configuration not stated)	none (no result: HSP90 inh)
O=C(NC(CSSCC(NC(=O)c1ccccc1)C(=O)O)C(=O)O)c1ccccc1 (configuration not stated)	SENP8 block-2 63 | SENP8 inh conf inactive
COc1cc(SC#N)ccc1N=Cc1c(C)[nH]n(-c2ccc(C)c(C)c2)c1=O	none
Cc1cc(C(=O)N/N=C/c2ccc([N+](=O)[O-])o2)c(C)o1	SENP8 block-2 42 | SENP8 inh conf inactive
Cc1sc2ncnc(SCC(=O)N3c4ccccc4Sc4ccc(Cl)cc43)c2c1C	none
COc1ccc(C(=O)CNc2ccc(C)cc2C)cc1	SENP8 block-2 54 | SENP8 inh conf inactive
COC/C=C/C1=CC2=CC(=O)C(C)(OC(=O)c3cnc4ccccc4n3)C(=O)C2=CN1CCCCO (configuration not stated)	SENP8 block-2 56 (no result: HSP90 inh) | SENP8 inh conf 46
CCC(=O)NC(Nc1sc2c(c1C(=O)OC)CCCC2)(C(F)(F)F)C(F)(F)F	SENP8 block-2 43.1 | SENP8 inh conf inactive
CC1=NN(c2ccccc2)C(=O)/C1=C/N(C)C	none
Nc1c(C(=O)c2ccccc2)sc2nsc(SCCN3CCCC3)c12	SENP8 block-2 43.8 | SENP8 inh conf inactive
O=C(/C=C/c1ccco1)N(Cc1cccc(Br)c1)C1CCS(=O)(=O)C1 (configuration not stated)	none
COc1cccc(C(=O)N2CCN(c3ncccn3)CC2)c1	none
